Each structure is given as a SMILES string. Screen size: about 390,000 compounds; about 17,000 (4.4%) were called active. Not shown: some 8% with an inconclusive outcome. Calls follow the shape of the dose curve; as a rule, active = well fitted inhibition curve with a large enough effect; inconclusive = small, poorly fitted or top-dose-only effect; inactive = no such curve, though single readings can be large or run the other way. What follows is part of a selection rich in actives, with near analogues and random picks from the rest. Entries that show only a call come without a potency.
Potency is read from the fitted curve at half-maximal effect.

Sequence of Lysine-specific demethylase 4A (Homo sapiens) (O75164 whole entry, looked up, the tested form may be a part): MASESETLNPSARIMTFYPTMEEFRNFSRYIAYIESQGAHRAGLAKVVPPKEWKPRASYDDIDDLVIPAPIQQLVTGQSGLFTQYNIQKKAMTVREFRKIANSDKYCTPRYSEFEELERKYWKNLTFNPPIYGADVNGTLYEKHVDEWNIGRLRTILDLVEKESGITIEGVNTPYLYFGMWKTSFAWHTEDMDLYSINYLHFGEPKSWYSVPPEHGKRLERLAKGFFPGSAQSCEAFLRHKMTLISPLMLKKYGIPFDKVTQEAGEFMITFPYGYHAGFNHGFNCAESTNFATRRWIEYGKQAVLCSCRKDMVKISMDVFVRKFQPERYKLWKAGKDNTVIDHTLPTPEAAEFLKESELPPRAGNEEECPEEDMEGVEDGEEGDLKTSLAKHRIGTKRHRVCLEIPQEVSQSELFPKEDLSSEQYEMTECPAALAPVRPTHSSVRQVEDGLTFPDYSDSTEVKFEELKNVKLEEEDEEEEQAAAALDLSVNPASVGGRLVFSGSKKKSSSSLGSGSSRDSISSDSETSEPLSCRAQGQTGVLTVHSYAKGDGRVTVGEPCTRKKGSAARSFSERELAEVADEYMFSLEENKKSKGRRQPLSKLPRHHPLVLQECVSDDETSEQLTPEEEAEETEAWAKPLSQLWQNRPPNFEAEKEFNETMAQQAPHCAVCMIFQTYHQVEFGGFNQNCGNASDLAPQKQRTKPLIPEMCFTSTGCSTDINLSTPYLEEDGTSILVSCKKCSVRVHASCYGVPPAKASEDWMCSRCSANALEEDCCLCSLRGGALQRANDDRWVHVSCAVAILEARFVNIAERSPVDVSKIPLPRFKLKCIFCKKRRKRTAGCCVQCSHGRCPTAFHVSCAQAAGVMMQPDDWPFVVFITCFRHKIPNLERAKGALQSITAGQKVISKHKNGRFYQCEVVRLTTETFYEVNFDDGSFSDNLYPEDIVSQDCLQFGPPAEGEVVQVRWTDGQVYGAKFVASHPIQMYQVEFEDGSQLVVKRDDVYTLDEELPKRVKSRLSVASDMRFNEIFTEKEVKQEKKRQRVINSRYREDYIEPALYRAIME

This test concerns the target Lysine-specific demethylase 4A (Homo sapiens) (UniProt O75164). In words: qHTS Assay for Inhibitors of JMJD2A-Tudor Domain. Also: nearly all actives have a fitted effect of over 50% in size. The note with it: AlphaScreen JMJD2A-Tudor / H3K4me3 peptide binding; series mostly up to 114 µM.
Take `CCCCNc1ccc(-c2nc(-c3ccncc3)no2)cc1[N+](=O)[O-]`: the Potency result was “inactive”.
As for `COc1ccc(C2C(=O)N(C3CCCCC3)CC(=O)N2Cc2ccccc2Cl)cc1OC` (configuration not stated), the Potency entry is “inactive”.
Take `CC(=O)c1ccccc1NC(=O)C1CC(=O)N(c2ccc3c(c2)OCCO3)C1` (configuration not stated): the Potency result is “inactive”.
For `COc1ccc(-c2nc3sc(CCNS(=O)(=O)c4ccc(F)c(C)c4)c(C)n3n2)cc1`, the Potency result was “inactive”.
Consider `CC1Cc2cc(/C(O)=C3\C(=O)C(=O)N(Cc4cccnc4)C3c3ccccc3F)ccc2O1` (configuration not stated), for which the Potency result was “inactive”.
On to `CCc1ccc(NC(=O)CN2C(=O)C(c3ccccc3)=NC23CCCCCC3)cc1`, for which the Potency entry is “inactive”.
In the case of `CC(C)(C)c1ccc(/C=C/C(=O)Nc2ncccn2)cc1`, the Potency result is “inactive”.
`C=Cc1ccc(C(=O)N2CCCC(CCC(=O)N3CCN(c4ccccn4)CC3)C2)cc1` (configuration not stated): the Potency is 56.2 µM (active).
Regarding `Cc1ccc(NC(=O)C(=O)NCC(c2cccnc2)N2CCOCC2)cc1` (configuration not stated), the Potency entry was “inactive”.
With `CCOC(=O)C[C@H]1c2ccc(C(F)(F)F)cc2S(=O)(=O)N1c1ccccc1`, the Potency result is “inactive”.
`COc1ccc(-n2c(SCC(N)=O)nc3c(oc4ccccc43)c2=O)cc1`: the Potency result is “inactive”.
`CCOC(=O)c1cc2c(=O)n3ccccc3nc2n(CC2CCCO2)c1=NC(=O)c1ccccc1F` (configuration not stated): the Potency result is “inactive”.
In the case of `CCC(=O)Nc1ccccc1-c1nc2ccccc2n(CC(=O)Nc2ccc(C)c(C)c2)c1=O`, the Potency result is “inactive”.
As to `Cc1csc2nc(COC(=O)c3ccc(NC(=O)COc4ccccc4F)cc3)cc(=O)n12`, the Potency result is “inactive”.
With `COc1ccc(NC(=O)N2CCC(Cc3ccccc3)CC2)cc1`, the Potency result was “inactive”.
Take `COc1ccc(C2Sc3ccccc3NC3=C2C(=O)c2ccccc23)c(OC)c1OC` (configuration not stated): the Potency was 14.1 µM (active).
On to `C=CC(=O)Nc1ccc(Nc2ccnc(Nc3ccc(N4CCN(C)CC4)cc3)n2)cc1`, for which the Potency was 31.6 µM (active).
As to `COc1ccc(-c2nc3ccccc3n2CCC(C)C)cc1OC`, the Potency entry was “inactive”.
Consider `CN(C(=O)CCN1C(=O)/C(=C/c2ccccc2F)SC1=S)C1CCS(=O)(=O)C1` (configuration not stated), for which the Potency entry is “inactive”.
In the case of `O=C(COC(=O)C1CCCO1)Nc1nc(-c2ccc(F)cc2)cs1` (configuration not stated), the Potency result is “inactive”.
On to `Cc1ccc(CCNC(=O)c2ccc3c(c2)nc2n3CCC(C)C2)cc1` (configuration not stated), for which the Potency result is “inactive”.
Take `C#CCOCCOCCOCCNc1nc(N2CCN(C(=O)[C@H](C(C)C)n3cc(CCO)nn3)CC2)nc(N2CCN(C(=O)[C@H](C(C)C)n3cc(CCO)nn3)CC2)n1`: the Potency entry is “inactive”.
As to `Cc1cc(NC(=O)Nc2ccccc2[N+](=O)[O-])no1`, the Potency is 22.4 µM (active).
Regarding `Cc1ccccc1Nc1nn2c(=O)c3ccc(C(=O)NCCc4ccc(Cl)cc4)cc3nc2s1`, the Potency result is “inactive”.
With `COc1cccc(CNS(=O)(=O)c2ccc3c(c2)CC(C)N3C(=O)C2CCC2)c1` (configuration not stated), the Potency entry is “inactive”.
As for `Cc1cccc(C)c1NC(=O)CNC(=O)C1CCCC1`, the Potency entry was “inactive”.
`O=C(NC1=NCCS1)[C@H](Cc1ccccc1)N1C(=O)c2ccccc2C1=O`: the Potency entry was “inactive”.
For the compound `COc1cc(CN2CCC(C(N)=O)CC2)ccc1OCc1ccccc1`, the Potency was 50.1 µM (active).
With `Cc1cc2n(n1)C(c1cc(C(C)(C)C)c(O)cc1O)Nc1ccccc1-2` (configuration not stated), the Potency result is “inactive”.
Consider `CN(C)C(=O)c1nc2ccc(Cl)cn2c1CN1CCN(c2ncccn2)CC1`, for which the Potency result was “inactive”.
Consider `CC(=O)N1CCCc2ccc(NS(=O)(=O)c3ccc(F)cc3F)cc21`, for which the Potency result was “inactive”.
In the case of `CCn1cc(C(=O)N2CCN(c3cc(C)ccc3C)CC2)c(=O)c2cc(S(=O)(=O)N(C)C3CCCCC3)ccc21` it was “inactive”; in that of `Clc1ccc(CN2CCCCCC2)cc1Cl`, 3.98 µM (active).
In the case of `O=C(NCc1ccccn1)[C@]1(C(F)(F)F)C[C@H](CCc2ccccc2)CCCO1` it was 39.8 µM (active); in that of `CC(=O)c1ccc(NC(=O)C2CC(=O)Nc3nc4ccccc4n32)cc1` (configuration not stated), “inactive”.
In the case of `COc1cccc(NC(=O)CSc2cc(=O)n(C)c3ccc(Cl)cc23)c1` it was “inactive”; in that of `CCOC(=O)N1CCN(C(=O)C2CCN(S(=O)(=O)c3cc(Cl)ccc3OCC)CC2)CC1`, “inactive”.
On to `Fc1ccc(-c2nc(Nc3cccc(Cl)c3)nc3c2COc2ccccc2-3)cc1`, for which the Potency entry was “inactive”.
As to `Cc1ccc(SCC(=O)Nc2ccc3oc(-c4ccccc4C)nc3c2)cc1`, the Potency entry is “inactive”.
Consider `Clc1ccccc1CSc1nnc(-c2ccco2)c(-c2ccco2)n1`, for which the Potency is 22.4 µM (active).
Turning to `N#Cc1nc(/C=C/c2ccc(F)cc2)oc1NC1CCCCC1`, the Potency entry was “inactive”.
Take `CC(CN1CCOCC1)c1ccccc1` (configuration not stated): the Potency entry was “inactive”.
For the compound `CC(C)CCNC(=O)CSc1nc2ccccc2nc1Cc1ccc(Cl)cc1`, the Potency entry was “inactive”.
For `CCOc1ccc(Nc2nc(Cl)nc(N3CCN(c4ccc(OC)cc4)CC3)n2)cc1`, the Potency was 44.7 µM (active).
Take `CCn1c2ccccc2c2nnc(SCC(=O)O)nc21`: the Potency result is “inactive”.
In the case of `COC(=O)CCSc1nccn1Cc1ccccc1` it was 35.5 µM (active); in that of `COc1cccc(C(=O)NCC(=O)OCc2cc(=O)n3ccsc3n2)c1`, “inactive”.
In the case of `Cc1ccc(C2C=C(c3ccc(Cl)cc3)Nc3nc(NC(=O)CCC(=O)O)nn32)cc1` (configuration not stated) it was 79.4 µM (active).
On to `Cc1ccccc1CNC(=O)CCc1cn(Cc2ccccc2C)c2ccccc12`, for which the Potency entry is “inactive”.
`COc1ccc(C2CC(=O)Nc3c2c(=O)nc2c(C)cccn32)cc1OC` (configuration not stated): the Potency entry was “inactive”.
For `COc1cccc(NC(=O)CN(C)C(=O)/C=C/c2cn(-c3ccccc3)nc2-c2cccs2)c1`, the Potency entry was “inactive”.
In the case of `Cc1ccc(N2CCN(C(=O)CCc3c(C)nc4c(c3C)c(=O)n(C)c(=O)n4C)CC2)c(C)c1` it was “inactive”; in that of `CN(C)CCCn1c(=O)n(Cc2ccccc2)c(=O)c2c3c(sc21)CCCCC3`, “inactive”; in that of `COc1ccc(OCC(=O)NNC(=O)C2CCC2)cc1`, “inactive”.
On to `CCOC(=O)c1[nH]c(C)c(CCC(=O)N2CCN(c3ccccc3)CC2)c1C`, for which the Potency entry was “inactive”.
In the case of `Cc1cc(C)cc(NC(=O)Cc2csc(C)n2)c1` it was “inactive”.
On to `CCOc1ccc(NC(=O)CC2C(=O)N(c3cccc(OC)c3)C(=O)N2C2CCCCC2)cc1` (configuration not stated), for which the Potency entry is “inactive”.
As to `O=c1cc(CO)oc(C(Nc2cccc([N+](=O)[O-])c2)c2ccccn2)c1O` (configuration not stated), the Potency was 50.1 µM (active).
In the case of `CC(=O)c1ccc(NC(=O)COc2ccccc2-c2nc(-c3ccccc3)no2)cc1`, the Potency result is “inactive”.
Take `COc1ccc(C)cc1Nc1n[n+](-c2ccccc2)c(-c2cccc(Cl)c2Cl)s1`: the Potency entry was “inactive”.
In the case of `CCN1/C(=C/C(=S)Nc2ccccc2)Sc2ccccc21` it was 50.1 µM (active); in that of `CCc1c(C)[nH]c(=S)c(C#N)c1C`, 3.98 µM (active).
Regarding `COc1ccc(CCNc2ncnc3c2cnn3-c2ccc(C)cc2)cc1`, the Potency result is “inactive”.
Take `Cc1cccc(C(=O)OC(C)CN2CCCC2)c1` (configuration not stated): the Potency result is “inactive”.
Consider `COc1ccc(OCC(=O)Nc2nnc(-c3ccco3)s2)cc1`, for which the Potency is 79.4 µM (active).
For `COc1ccccc1C(=O)OCc1cc(=O)n2nc(-c3cccs3)sc2n1`, the Potency entry is “inactive”.
Take `CC(=O)c1nn(-c2ccc(OC(F)(F)F)cc2)nc1Nc1ccccc1`: the Potency entry was “inactive”.
`COc1ccc(OC)c(CCNC(=O)c2nn(C)c3c2CS(=O)(=O)c2ccccc2-3)c1`: the Potency result was “inactive”.
For `Cc1ccc(C)c2sc(NC(=O)c3ccc(S(=O)(=O)N4CCCC4)cc3)nc12`, the Potency result is “inactive”.
To `CCOc1cc(CNC(=O)c2sc3ncnc(N(C)C4CCCCC4)c3c2C)ccc1OC` belongs “inactive”; to `COc1cc(Br)cc2cc(S(=O)(=O)c3ccccc3)c(=O)oc12`, “inactive”; to `Cc1ccc(C)c2c1cc(C)c1nnc(SCC(=O)Nc3cccc(C(=O)O)c3)n12`, 12.6 µM (active).
In the case of `COc1cc(Cl)c(NC(=O)C(NS(=O)(=O)c2cccs2)C(C)C)c(OC)c1` (configuration not stated) it was “inactive”; in that of `CC(C)CC(=O)N1CCC(O)(CS(=O)(=O)Cc2ccccc2)CC1`, “inactive”.
`COc1ccc2nc(N3C(=O)C(O)=C(C(=O)c4ccco4)C3c3ccco3)sc2c1` (configuration not stated): the Potency was 0.794 µM (active).
Take `COc1ccc(NC(=O)CCCN2C(=O)CCn3nc(-c4cn(C)c5ccccc45)cc32)cc1OC`: the Potency result is “inactive”.
Regarding `Cn1c(=O)cc(OCC(=O)N2CCN(c3ccccc3)CC2)c2ccccc21`, the Potency result is “inactive”.
In the case of `O=C(c1cccnc1)N(Cc1ccccc1)C(=O)c1cccnc1`, the Potency entry is “inactive”.
In the case of `CCOC(=O)c1c(S(=O)(=O)N2CCC(C(=O)NCc3ccccc3OC)CC2)c(C)n(C)c1C` it was “inactive”; in that of `COc1ccc(OCc2ccc(-c3nc4ccccc4c(=O)n3N)o2)cc1`, “inactive”.
As to `COc1cccc(NC(=O)N2CCN(C(=O)c3nsc4ccccc34)CC2)c1`, the Potency result is “inactive”.
Consider `CCOc1ccc(C(=O)c2cn(Cc3ccccc3OC)c3ccc(F)cc3c2=O)cc1`, for which the Potency result was “inactive”.
With `COc1ccc(OC)c(-c2noc(N3CCN(c4cc(Cl)ccc4C)CC3)n2)c1`, the Potency result was “inactive”.
For the compound `CCCCN(CC)CCCNC(=O)c1nn(C)c2c1CS(=O)(=O)c1ccccc1-2`, the Potency entry was “inactive”.
In the case of `S=c1[nH]nc(COc2ccccc2)n1-c1ccccc1`, the Potency was 12.6 µM (active).
To `CC1=NNC(=O)C1CCC(=O)N/N=C(\C)c1ccc(Cl)cc1` (configuration not stated) belongs “inactive”; to `CCNC(=S)N(CCc1c(C)[nH]c2ccc(C)cc12)Cc1ccco1`, 63.1 µM (active).
`CCn1c2ccccc2c2cc(NC(=O)COc3ccc(C)cc3C)ccc21`: the Potency entry is “inactive”.
`COc1ccccc1C1=Nc2cccc3cccc(c23)N1`: the Potency is 50.1 µM (active).
To `COCCn1c(CCC(=O)Nc2cc(C)ccc2C)nc2cccnc21` belongs “inactive”.
Turning to `O=C(COc1ccccc1)OCc1cc(=O)n2nc(-c3cccs3)sc2n1`, the Potency entry was “inactive”.
As to `COc1ccc(S(=O)(=O)N2CCCC(C(=O)N3CCN(C)CC3)C2)cc1C` (configuration not stated), the Potency entry was “inactive”.

For the origin of these results see PubChem BioAssay AID504339 (National Center for Advancing Translational Sciences (NCATS), 2011).
